Shown are actives, neighbours in structure and some others; about 2.4% of the full set was active somewhere.
D2 PAM-1: positive allosteric modulators of human D2 dopamine receptor; 0.34% of 340,000 active; P14416; HEK293 T-REx D2, calcium flux, EC20 dopamine potentiation; potentiation, % at 10 µM;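 active = potentiation over 3 SD above the plate norm, cut at about 30% in these data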; also: 0% is about no effect
Target sequence (P14416 whole entry, looked up): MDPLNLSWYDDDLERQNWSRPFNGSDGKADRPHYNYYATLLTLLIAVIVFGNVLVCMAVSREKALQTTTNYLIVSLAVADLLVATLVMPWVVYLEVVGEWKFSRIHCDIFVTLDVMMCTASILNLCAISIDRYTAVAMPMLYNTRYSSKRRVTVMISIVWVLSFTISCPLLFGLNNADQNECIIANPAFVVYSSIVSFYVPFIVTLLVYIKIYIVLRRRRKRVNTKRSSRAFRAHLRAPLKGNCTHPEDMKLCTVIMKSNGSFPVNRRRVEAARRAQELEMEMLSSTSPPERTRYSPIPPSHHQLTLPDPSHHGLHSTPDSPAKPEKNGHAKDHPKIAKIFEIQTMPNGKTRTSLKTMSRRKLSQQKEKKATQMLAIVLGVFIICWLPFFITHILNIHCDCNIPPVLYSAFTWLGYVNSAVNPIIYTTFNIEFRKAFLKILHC
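Tetracycline-induced HEK293 T-REx cells force-coupled to calcium signalling expressed D2; compounds were pin-added after a 10 s baseline, read kinetically 180 s, then an EC20 dopamine challenge followed with a further 180 s calcium read.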
D2 ag-1: activates the human D2 dopamine receptor; HEK293 T-REx D2 cells, calcium flux agonist mode; activation, % at 2 µM; 0.53% of 340,000 active; AID 485358;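 active = activation over 3 SD above normal in the single-dose calcium agonist read, cut at about 30% in these data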; also: 0% is about no effect
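Tetracycline-induced HEK293 T-REx cells with force-coupled D2 receptor, plated overnight at 30 C, loaded with no-wash calcium dye. After a 10 s baseline, compound was pin-added and calcium flux read kinetically for 180 s; calcium rises flagged agonists.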
D2 antagonist: D2 dopamine receptor (human) antagonism | P14416 | HEK293 TREx D2 cells, calcium flux, dopamine EC80 | inhibition, % at 10 µM | 2% of 340,000 active | AID 485344; in the data active = inhibition above about 30%; inactive = below that, where a call was filed; also: 0% is about no effect
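Tetracycline-induced HEK293 TREx cells expressing D2 receptor forced-coupled to calcium signalling, loaded with no-wash calcium dye. Compounds added and calcium flux read 180 s, then dopamine added at EC80 and read a further 180 s.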
D2 ag-2: agonists of human D2 dopamine receptor (beta-arrestin); 0.084% of 360,000 active; activation, % (test concentration not listed); P14416; AID 624465; DiscoveRx PathHunter D2 beta-arrestin, luminescence, 90 min; 100% = 57 uM dopamine signal; in the data active = activation above about 40%; inconclusive = between about 15% and that limit
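Agonist mode: compounds alone added to overnight-plated D2 PathHunter cells for 90 min at 37 C, with 57 uM final dopamine (EC100) defining full response. Beta-arrestin recruitment detected by chemiluminescent reagent, read after 1 h at ambient temperature.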
D2 PAM-2: positive allosteric modulators of human D2 dopamine receptor; DiscoveRx D2 beta-arrestin cells, luminescence, 90 min; 100% = 57 uM dopamine signal; potentiation, % (concentration not given with the values); P14416; 0.23% of 360,000 active; in the data active = potentiation above about 50%; inconclusive = mostly about 30% to 49%
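PathHunter beta-arrestin assay in DiscoveRx D2 cells. Compounds were added with an EC20 of dopamine (50 nM final) for 90 min at 37 deg C. Luminescence was read 1 h after detection reagent, with 57 uM dopamine as the EC100 control.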
D3 ag: confirmation of human D3 dopamine receptor agonists, beta-arrestin; shares compounds with D2 ag-1; DiscoveRx D3 beta-arrestin cells, luminescence, 90 min; Potency, µM (series often up to 76.9 µM), without a hit: at the top dose activation, usual class: activators; 4% of 2,300 active; AID 720506;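 also: potency is read from the fitted curve at half-maximal effect; 100% = dopamine control response; nearly all actives have a fitted effect of over 70% in size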
D2 ag-3: D2 receptor agonism, beta-arrestin counterscreen; shares compounds with D2 ag-1; DiscoveRx PathHunter D2 beta-arrestin, luminescence, 90 min; response scale: percent relative to full dopamine signal; Potency, µM (top dose mostly 76.9 µM), for the others: at the top dose activation, actives largely listed as activators; 5.9% of 2,300 active; also: potency is read from the fitted curve at half-maximal effect; % of control where 0% means no effect; nearly all actives have a fitted effect of over 70% in size
Active calls of the source: *. Unless noted, calls follow the shape of the dose curve; as a rule, active = well fitted activation curve with a large enough effect; inconclusive = small, poorly fitted or top-dose-only effect; inactive = flat fitted curve, though single readings scatter.

CC(C)n1c(=O)c(C=Nc2cccc([N+](=O)[O-])c2)c(O)n(CCc2ccccc2)c1=O was read as D2 PAM-1 9, D2 ag-1 2, D2 antagonist -5, D2 ag-2 -7 and D2 PAM-2 -12.
CCc1ccc(CNCCc2c[nH]c3ccccc23)cc1 was read as D2 PAM-1 -16, D2 ag-1 7, D2 antagonist 14, D2 ag-2 -3, D2 PAM-2 -77, D3 ag -14% and D2 ag-3 -1%.
Cc1ccc2c(c1)C1CN(C)CCC1N2C(=O)/C=C/c1ccc2c(c1)OCO2 (stereo not given) was read as D2 PAM-1 -10, D2 ag-1 0, D2 antagonist 21, D2 ag-2 -2 and D2 PAM-2 -11.
c1ccc(CCN2CCC(N3CCN(c4ccccc4)CC3)CC2)cc1 was read as D2 PAM-1 -21, D2 ag-1 74*, D2 antagonist 72*, D2 ag-2 inconclusive, D2 PAM-2 -4, D3 ag inconclusive and D2 ag-3 inconclusive.
CCCNC(=O)N1[C@H]2CC[C@@H]1C(C(=O)OC)=C(c1ccc(-c3ccccc3)c(F)c1)C2 was read as D2 PAM-1 -6, D2 ag-1 1, D2 antagonist -10, D2 ag-2 -1, D2 PAM-2 -17, D3 ag 1% and D2 ag-3 inconclusive.
For COC(=O)C1=C(c2ccccc2OCc2ccccc2)C[C@@H]2CC[C@H]1N2C(=O)NCc1ccccc1 the results were D2 PAM-1 -2, D2 ag-1 0, D2 antagonist 4, D2 ag-2 -1 and D2 PAM-2 -19.
For O=[N+]([O-])c1ccc(NCc2ccc(Cl)cc2)c2ccncc12 the results were D2 PAM-1 -3, D2 ag-1 0, D2 antagonist 12, D2 ag-2 5 and D2 PAM-2 -1.
For COc1ccc2ccc(O)c(CN3CC=C(c4ccccc4)CC3)c2c1 the results were D2 PAM-1 -17, D2 ag-1 17, D2 antagonist 19, D2 ag-2 -2 and D2 PAM-2 -4.
For c1ccc(-c2cc(-c3ccccc3)[n+](-c3ccccc3)c(-c3ccccc3)c2)cc1 the results were D2 ag-2 14 and D2 PAM-2 23.
For NCCc1ccc(O)cc1 the results were D2 PAM-1 13, D2 ag-1 51*, D2 antagonist 47*, D2 ag-2 -4, D2 PAM-2 -12, D3 ag inconclusive and D2 ag-3 8%.
`CC[N+](C)(CC)CCCCOc1ccc2c(c1)C(=O)c1cc(OCCCC[N+](C)(CC)CC)ccc1-2` gave D2 PAM-1 0, D2 ag-1 0, D2 antagonist -5, D2 ag-2 -4 and D2 PAM-2 -6.
Screening Cc1ccc(-c2cc(-c3ccc(C)cc3)[n+](-c3ccccc3)c(-c3ccc(C)cc3)c2)cc1 returned D2 PAM-1 1, D2 ag-1 28, D2 antagonist 49*, D2 ag-2 4, D2 PAM-2 -88, D3 ag 16% and D2 ag-3 18%.
`c1cc(CNCCc2ccc3c(c2)OCO3)ccn1` gave D2 PAM-1 8, D2 ag-1 -1, D2 antagonist -20, D2 ag-2 4, D2 PAM-2 -32, D3 ag inconclusive and D2 ag-3 3%.
Screening N#C/C(N)=C(/N)C#N returned D2 PAM-1 12, D2 ag-1 0, D2 antagonist 4, D2 ag-2 -5, D2 PAM-2 -13, D3 ag -4% and D2 ag-3 -5%.
`COC(=O)C1=C(c2ccc(-c3ccccc3)c(F)c2)C[C@@H]2CC[C@H]1N2C(=O)NCCOc1ccccc1Cl` gave D2 PAM-1 -5, D2 ag-1 0, D2 antagonist -8, D2 ag-2 -3, D2 PAM-2 -16, D3 ag -1% and D2 ag-3 0%.
Screening COC(=O)C1C2c3ccccc3OC1(C)N=c1s/c(=C/c3cn(C)nc3C)c(=O)n12 (stereo not given) returned D2 PAM-1 3, D2 ag-1 0, D2 antagonist 3, D2 ag-2 -2 and D2 PAM-2 -6.
For Cc1ccsc1C(=O)C1CCCN(Cc2ccccc2O)C1 (stereo not given) the results were D2 PAM-1 -20, D2 ag-1 -2, D2 antagonist 15, D2 ag-2 -1 and D2 PAM-2 -38.
`COC(=O)C1=C(c2ccc(OCc3ccccc3)cc2)C[C@@H]2CC[C@H]1N2C(=O)NCc1ccc(N(C)C)cc1` gave D2 PAM-1 16, D2 ag-1 1, D2 antagonist -4, D2 ag-2 -3, D2 PAM-2 -7, D3 ag -1% and D2 ag-3 4%.
For c1ccc(C2CC2)c(OCC2=NCCN2)c1 the results were D2 PAM-1 -9, D2 ag-1 8, D2 antagonist 47*, D2 ag-2 -3, D2 PAM-2 -15, D3 ag -2% and D2 ag-3 24%.
Screening COC(=O)C1=C(c2cc3ccccc3s2)C[C@@H]2CC[C@H]1N2C(=O)N1CCC(C)CC1 returned D2 ag-2 -5 and D2 PAM-2 -22.
For O=P(CN1CCN(c2ccccc2)CC1)(N1CCCCC1)N1CCCCC1 the results were D2 PAM-1 -1, D2 ag-1 28, D2 antagonist 37*, D2 ag-2 9, D2 PAM-2 5, D3 ag 11% and D2 ag-3 13%.
For CC(C)CCC1(CCO)C(=O)NC(=S)NC1=O the results were D2 ag-2 -5 and D2 PAM-2 -7.
`COC(=O)C1=C(c2ccc(C(C)=O)cc2)C[C@@H]2CC[C@H]1N2C` gave D2 PAM-1 -6, D2 ag-1 0, D2 antagonist -9, D2 ag-2 -1 and D2 PAM-2 -8.
Screening COC(=O)C1=C(c2ccc(-c3ccccc3)c(F)c2)C[C@@H]2CC[C@H]1N2C(=O)NCCO returned D2 PAM-1 -2, D2 ag-1 0, D2 antagonist 4, D2 ag-2 -2, D2 PAM-2 -12, D3 ag -2% and D2 ag-3 2%.
CC(CCc1ccccc1)NC(C)C(O)c1ccc(O)cc1 (stereo not given) was read as D2 PAM-1 -25, D2 ag-1 71*, D2 antagonist 64*, D2 ag-2 -4, D2 PAM-2 -14, D3 ag 11% and D2 ag-3 13%.
For CCN(CC)P(=O)(/C=C(\Cl)c1ccccc1)/C=C(\Cl)c1ccccc1 the results were D2 PAM-1 11, D2 ag-1 0, D2 antagonist 17, D2 ag-2 -3, D2 PAM-2 -9, D3 ag -15% and D2 ag-3 1%.
